Assay outcomes (PubChem BioAssay)
Rows were chosen to be rich in hits. Some 3.4% of all compounds tested hit in one or more screens of this group.
ERa coact pot – ER-alpha (human) coactivator binding potentiation | P03372 | TR-FRET ERalpha-LBD/SRC-Cy5 coactivator binding, 2 h; 100 = basal binding, no effect | coactivator binding (% of control), % at 25.6 µM | hit rate 1.3% among 86,000 | AID 639; in the data active = activity above about 200%;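 note: binding measured in presence of low estradiol as agonist stimulus; 0% = peptide alone without receptor and 100% = receptor with peptide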
ERa coact inh – ER-alpha (human) coactivator binding inhibition. AID 629. inhibition, % at 25.6 µM. TR-FRET ER-alpha LBD / SRC-1 peptide, estradiol-bound. P03372. hit rate 1.7% among 86,000; in the data active = inhibition above about 50%;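 note: 0% = receptor plus peptide control and 100% = peptide only without receptor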
PTPN22 act – activators of human LYP (PTPN22) phosphatase; Q9Y2R2; AID 697; activation, % at 2 µM; recombinant LYP, DiFMUP fluorescence; 0 = plate median, 100 = signal doubled; hit rate 0.11% among 96,000;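 active = activation at 2 µM above a set limit, the mean plus 5 SD, cut at about 37% in these data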
PTPN22 inh 2 – blocks human PTPN22 phosphatase activity | hit rate 0.21% among 96,000 | Q9Y2R2 | recombinant LYP catalytic domain, DiFMUP fluorescence | AID 640 | inhibition, % at 2 µM;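 active = inhibition at 2 µM at or above a set limit, the screen mean plus 3 SD, cut at about 24% in these data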;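 note: 0% = DMSO with enzyme and 100% = enzyme fully blocked by orthovanadate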
ERb SRC1 inh – blocks coactivator binding to human estrogen receptor beta; inhibition, % at 25.6 µM; AID 633; hit rate 1.3% among 86,000; TR-FRET ER-beta LBD / SRC1-Cy5 peptide binding; receptor agonist-loaded with 1 µM estradiol; Q92731;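 active = compounds whose percent inhibition of the receptor-coactivator binding signal exceeds about 50% in the single-dose screen, limit read from the data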;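 note: 0% = receptor plus peptide wells without compound and 100% = peptide-only wells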
FAK inh – blocks human focal adhesion kinase activity | biochemical FAK kinase activity assay | Q05397 | hit rate 0.84% among 97,000 | AID 727 | inhibition, %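 (tested at 7 µM)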; in the data active = inhibition above about 19%;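 note: 0% = DMSO and 100% = reference compound high control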
The depositor's hits bear a star; . = not tested or not shown; [ ] = remark or other dose.

SMILES	ERa coact pot	ERa coact inh	PTPN22 act	PTPN22 inh 2	ERb SRC1 inh	FAK inh
O=C(CSc1nnc(-c2ccc(Cl)cc2)o1)N1CCN(c2ccccc2)CC1	50	73*[fluorescence artefact?]	.	.	54*	.
CC(NC(=O)c1cccnc1)C(c1cccs1)N1CCN(C)CC1 (configuration not stated)	103	-6	11	-12	-3	-5
CCOc1ccc(C(C)=O)cc1Cn1nc(C(=O)O)c2ccccc2c1=O	252*	18	-1	-1	31	6
CC(=O)c1cccc(NC(=O)CN(c2ccccc2)S(C)(=O)=O)c1	711*[fluorescence artefact?]	28	.	.	48	.
Cn1c(C(=O)OC(C(=O)NC2CCCCC2)c2ccncc2)cc2sccc21 (configuration not stated)	263*[fluorescence artefact?]	42	2	1	27	5
O=c1c2[nH]c3ccccc3c2ncn1CCC1=CCCCC1	308*[fluorescence artefact?]	3	0	1	45	8
COCC(C)NC(=O)c1cccc(Cl)c1 (configuration not stated)	109	5	3	-5	2	-3
O=C(NCc1ccc(Cl)cc1)c1cnn2ccccc12	91	2	3	-6	-1	-7
O=C1[C@H]2[C@@H](C(=O)N1c1cccc3ccccc13)C1(C(=O)c3ccccc3C1=O)N1CCC[C@@H]21	100	-5	7	-9	3	-1
CCN(CC)c1c(-c2ccccc2)c2cc(C)ccc2[nH]c1=O	248*[fluorescence artefact?]	26	.	.	40	.
Fc1cccc(CSc2ncnc3c2oc2ccccc23)c1	402*[fluorescence artefact?]	47	7	-6	57*[fluorescence artefact?]	4
Cn1c(=O)[nH]c(=O)c2c1ncn2CCCc1ccccc1	112	0	-6	4	5	-1
CCOC(=O)C1=C(N)n2c(s/c(=C\c3cccnc3)c2=O)=C(C#N)C1c1cccnc1 (configuration not stated)	65	52*[fluorescence artefact?]	.	.	18	.
CCc1ccc(S(=O)(=O)c2n[nH]n3c2nc(=O)c2ccccc23)cc1	560*[fluorescence artefact?]	6	6	-4	7	-4
Cc1sc2ncnc(OCC(=O)NCc3cccs3)c2c1C	104	3	-3	-3	1	-1
Cc1cc(=O)oc2c(CN3CCC(C)CC3)c(O)c(Cl)cc12	41	67*	11	-10	69*[fluorescence artefact?]	3
CCN1CCN(c2ccc(NC(=O)Cc3ccccc3)cc2)CC1	60	35	0	-5	49	7
Cc1cc(C)c2c(n1)nn1c(N3CCN(c4ccccc4C)CC3)cc(C)nc21	402*[fluorescence artefact?]	2	11	-13	17	0
COc1ccc(OC)c(/C=N\NC(=O)CSc2nnc(CCCc3ccc(OC)c(C)c3)o2)c1	.	.	-7	9	.	0
Cc1cc(C)n(-c2ccc(C(=O)OCc3nnc(-c4ccccc4)o3)cc2)n1	104	4	.	.	2	.
Cc1nc(SCC(=O)O)c2oc3ccccc3c2n1	107	-1	5	-5	-1	0
COc1ccc(-c2nnc(SCC(=O)c3[nH]c(C)c(C(C)=O)c3C)o2)cc1	275*	22	6	-7	32	-1
CC(C)(C)C(=O)Nc1ccnc(-c2cccnc2)n1	.	.	6	-2	.	6
O=C(O)c1nn(-c2ccccc2)ccc1=O	.	.	2	1	.	-3
CCC(C(=O)Nc1nnc(-c2ccco2)s1)c1ccccc1 (configuration not stated)	121	13	-7	7	14	0
SMILES	ERa coact pot	ERa coact inh	PTPN22 act	PTPN22 inh 2	ERb SRC1 inh	FAK inh
O=C(O)c1ccccc1C1=Nc2ccc(O)cc2Oc2cc(O)ccc21	46	35	-12	9	62*[fluorescence artefact?]	-3
CN(C(=O)Nc1ccc(Cl)cc1Cl)[C@H]1c2cc(Br)ccc2OC[C@H]1CO	.	.	.	.	.	-4
CCOc1ccc(CC2S/C(=N/c3ccccn3)NC2=O)cc1 (configuration not stated)	331*	-57	4	-6	-25	-3
Clc1ccc(-c2nnc3sc(-c4ccc(Br)o4)nn23)cc1	144	56*[fluorescence artefact?]	0	4	56*[fluorescence artefact?]	-5
COC(=O)COc1ccc(S(=O)(=O)Nc2ccc3c(c2)OCO3)cc1	57	67*	5	-6	22	-1
Cc1[nH]nc(N2CCCCCC2)c1[N+](=O)[O-]	111	-2	-18	20	-11	-3
